HSF1 inhib: HSF1 inhibition. NIH3T3-HGL HSE-luciferase, MG132-induced, luminescence 8 h; hits give low values. activity change, negative = inhibition, % at 7.5 µM (by protocol). actives 0.77% (n = 300,000). AID 2098;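 active = more than half of replicate wells show activity change below -50%, luminescence cut by over half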;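 also: luciferase reports HSF-1 transcriptional activity via heat shock element; 0% = median of DMSO wells and -100% = zero luminescence signal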
TLR4 MyD88 comp: blocks binding of human TLR4 to MyD88; actives 0.18% (n = 200,000); AID 861; inhibition, % at 8.4 µM; HeLa CL3-4 TLR4/MyD88 BLA complementation, FRET ratio; in the data active = inhibition above about 25%;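 also: 0% = vehicle and 100% = reference inhibitor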
NOD2-RIPK2 inh: NOD2-RIPK2 protein interaction inhibition | actives 0.38% (n = 360,000) | O43353 | inhibition, % at 4.98 µM | CHO BLA complementation NOD2-RIPK2, CCF4 ratio; in the data active = inhibition above about 21%;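 also: 0% = vehicle only and 100% = reference blocker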
Target sequence (O43353 whole entry, looked up): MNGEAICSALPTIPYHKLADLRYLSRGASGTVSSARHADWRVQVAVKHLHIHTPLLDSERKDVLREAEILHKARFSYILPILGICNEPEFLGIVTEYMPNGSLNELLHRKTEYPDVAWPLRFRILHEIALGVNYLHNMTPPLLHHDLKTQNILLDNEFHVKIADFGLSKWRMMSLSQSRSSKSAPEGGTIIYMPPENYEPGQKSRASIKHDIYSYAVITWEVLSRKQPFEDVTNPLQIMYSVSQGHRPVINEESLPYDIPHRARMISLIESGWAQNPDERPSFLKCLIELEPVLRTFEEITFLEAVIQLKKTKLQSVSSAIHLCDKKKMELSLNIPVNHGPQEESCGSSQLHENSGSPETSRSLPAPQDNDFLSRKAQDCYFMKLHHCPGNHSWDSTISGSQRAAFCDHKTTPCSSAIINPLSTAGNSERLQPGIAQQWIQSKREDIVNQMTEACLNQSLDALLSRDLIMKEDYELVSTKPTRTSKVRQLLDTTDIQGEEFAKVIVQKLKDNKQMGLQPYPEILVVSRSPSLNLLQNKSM
TLR9-MyD88 inh: inhibitors of human TLR9-MyD88 binding | AID 504734 | CHO BLA complementation TLR9-MyD88, CCF4 FRET ratio | actives 0.21% (n = 340,000) | inhibition, % at 4.98 µM | Q9NR96+Q99836;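 active = inhibition above the mean over all tested compounds plus 3 SD, cut at about 21% in these data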;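 also: 0% = DMSO only wells and 100% = clavulanate BLA inhibitor control wells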
HSF1 activator: increases HSF-1 driven luciferase reporter signal; actives 1.7% (n = 300,000); activation, % at 9 µM; NIH3T3-HGL HSF-1 luciferase reporter, MG132, 8 h; 100% = twice DMSO control signal;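 active = mean replicate activation of at least 50% with a set share of replicates each reaching 50%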;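 also: 0% = median of the neutral control wells and 100% = twice that signal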
Numbers without * were called inactive. Only some compounds are listed: those with a hit (about 2.4% of all), similar ones and a draw of the others.

What do the screens show for `Cc1nc2c(C#N)c(-c3ccc(Cl)cc3)ccn2n1`?
HSF1 inhib: -1; TLR4 MyD88 comp: 10; NOD2-RIPK2 inh: -1; TLR9-MyD88 inh: -4; HSF1 activator: 10

How did Cc1ccc(NS(=O)(=O)c2ccc(C)c(NC(=O)c3ccc(S(=O)(=O)N4CCCCCC4)cc3)c2)c(C)c1 do in these assays?
NOD2-RIPK2 inh: -5; TLR9-MyD88 inh: 5

How did COCOc1ccc(-c2ncc(OC)nc2NC(=O)c2cc(C)oc2C)cc1 do in these assays?
NOD2-RIPK2 inh: 3

What do the screens show for `Nn1c(SCc2ccc(F)cc2)nnc1-c1cccnc1`?
HSF1 inhib: 32; NOD2-RIPK2 inh: 5; TLR9-MyD88 inh: -6; HSF1 activator: 62*

Results for CCC1(c2ccc(Cl)cc2)NC(=S)N(c2ccc(C)cc2)N1 (stereo not drawn) ?
HSF1 inhib: 28; TLR4 MyD88 comp: 3; NOD2-RIPK2 inh: -5; TLR9-MyD88 inh: -1; HSF1 activator: 61*

What do the screens show for `CCN1CCCC1CN(Cc1cc2ccc(C)cc2[nH]c1=O)C(=S)Nc1ccc(OC)cc1` (stereo not drawn)?
HSF1 inhib: -3; TLR4 MyD88 comp: -10; NOD2-RIPK2 inh: -7; TLR9-MyD88 inh: 3; HSF1 activator: 0

What do the screens show for `CC(C)(C)N(NS(=O)(=O)c1ccc(F)cc1)c1ccccc1`?
HSF1 inhib: 3; NOD2-RIPK2 inh: 7; TLR9-MyD88 inh: 14; HSF1 activator: 57*

How did CCNC(=O)O/N=C(\C)c1sc(-c2ccc(Cl)cc2)nc1C do in these assays?
HSF1 inhib: 34; TLR4 MyD88 comp: 0; NOD2-RIPK2 inh: 2; TLR9-MyD88 inh: -11; HSF1 activator: 60*

How did COc1ccc(NC(=O)c2cc(C3CCCCN3C(=O)C3CCCCC3)on2)c(C)c1 (stereo not drawn) do in these assays?
NOD2-RIPK2 inh: 2

Results for Cc1cc(F)ccc1NC(=O)c1ccc(NS(=O)(=O)c2cc(C(C)(C)C)ccc2C)cc1 ?
HSF1 inhib: 8; TLR4 MyD88 comp: -6; NOD2-RIPK2 inh: -3; TLR9-MyD88 inh: 2; HSF1 activator: -1

How did Cc1ccc(/C=C2\SC(=S)N(CCCC(=O)Nc3ccccn3)C2=O)cc1 do in these assays?
HSF1 inhib: -67*; TLR4 MyD88 comp: -10; NOD2-RIPK2 inh: -7; TLR9-MyD88 inh: -4; HSF1 activator: -71

What do the screens show for `Cc1ccc(O)c(NC(=O)c2onc(C)c2Cl)c1`?
HSF1 inhib: 98; NOD2-RIPK2 inh: -6; TLR9-MyD88 inh: -3; HSF1 activator: 155*

Results for Cc1ccc2[nH]c(O)c(N=Nc3ccccc3C)c2c1 ?
HSF1 inhib: -63*; NOD2-RIPK2 inh: 0; TLR9-MyD88 inh: -6; HSF1 activator: -71

Results for CCCOC1CCCN(C(=O)CCc2nnc(Cc3cccc(C)c3)o2)C1 (stereo not drawn) ?
HSF1 inhib: 30; TLR4 MyD88 comp: 2; NOD2-RIPK2 inh: -6; TLR9-MyD88 inh: 0; HSF1 activator: 63*

How did O=C(c1cc2ccccc2o1)N1CCN(c2ncccn2)CC1 do in these assays?
NOD2-RIPK2 inh: 1; TLR9-MyD88 inh: -7

Results for Cn1cnc([N+](=O)[O-])c1S(=O)(=O)c1ccc(Cl)cc1 ?
HSF1 inhib: 127; TLR4 MyD88 comp: 1; NOD2-RIPK2 inh: 19; TLR9-MyD88 inh: 0; HSF1 activator: 150*

Results for O=C(Nc1ccc2c(c1)OCO2)NC1(C(F)(F)F)Oc2ccccc2O1 ?
HSF1 inhib: 5; TLR4 MyD88 comp: 0; NOD2-RIPK2 inh: -4; TLR9-MyD88 inh: -2; HSF1 activator: 20

Results for Cc1cccc(C(=O)OCC(=O)NCc2cccs2)c1 ?
HSF1 inhib: 1; TLR4 MyD88 comp: 8; NOD2-RIPK2 inh: -3; TLR9-MyD88 inh: -7; HSF1 activator: 2

How did O=C(NC(=S)N1CCc2ccccc21)C1CCC1 do in these assays?
HSF1 inhib: 2; TLR4 MyD88 comp: 10; NOD2-RIPK2 inh: -8; TLR9-MyD88 inh: 0; HSF1 activator: -13

Results for CCCCNC(=O)CNC(=O)c1nn(-c2ccc(OC)cc2OC)c(=O)c2ccccc12 ?
HSF1 inhib: 1; NOD2-RIPK2 inh: -2; TLR9-MyD88 inh: 10; HSF1 activator: 6

Source: PubChem (several laboratories)
